Measured values from PubChem BioAssay AID1863 (Southern Research Specialized Biocontainment Screening …, 2009).
The campaign covered roughly 300,000 compounds. About 480 (0.16%) were called active. The list is a sample of the results. Results with a measured potency or affinity are listed apart. Unmarked numbers belong to inactive results.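 How the source made its calls: active means inhibition over 29.93%, a cutoff 3 SD above the screen mean, later confirmed by dose response; inconclusive means inhibition over 29.93% but no dose response follow-up; inactive means inhibition at most 29.93% or unconfirmed.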

Experiment: inhibitors of PhoP regulon expression, primary screen, Salmonella Typhimurium, GFP reporter (AID 1863);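 further: 0% = low Mg2+ inducing control and 100% = high Mg2+ repressing control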
Conditions: S. Typhimurium PhoP-regulated promoter GFP reporter, 4 h; at 50 µM; stronger effect = higher value

| SMILES | inhibition |
| --- | --- |
| O=[N+]([O-])c1ccc(CSc2nc3ccccc3o2)cc1 | 8.78% |
| O=[N+]([O-])c1ccc(Cl)cc1Sc1nc2ccccc2o1 | 0.44% |
| O=S(=O)(Nc1nccs1)c1cnc(Cl)c(Br)c1 | -2.83% |
| Cc1cc(C(=O)CN2C(=O)NC3(CCCc4ccccc43)C2=O)c(C)n1Cc1cccs1 (centres undefined) | 8.89% |
| CSCCC(NC(=O)c1cccc([N+](=O)[O-])c1)C(=O)OCC(=O)N1CCCC1=O (centres undefined) | 1.97% |
| CCN=C1SC(CC(=O)NC2CCCCC2)C(=O)N1CC (centres undefined) | 8.13% |
| Cc1ccc(-c2c[n+](Cc3ccc(Cl)cc3)c3n2CCC3)cc1 | -4.34% |
| Clc1ccc(C[n+]2cc(-c3ccccc3)n3c2CCCCC3)c(Cl)c1 | 8.08% |
| Clc1ccc(-c2c[n+](Cc3cccc(Cl)c3)c3n2CCC3)cc1 | 5.53% |
| Cc1ccc(C[n+]2cc(-c3ccc(Cl)cc3)n3c2CCC3)cc1 | 31.5% |
| COC(=O)C(C)(C(=O)OC)c1ccc(C(F)(F)F)cc1[N+](=O)[O-] | -5.58% |
| C=CCN1C(=O)C(CC(=O)Nc2ccc(OCC)cc2)N(Cc2ccccn2)C1=S (centres undefined) | -2.55% |
| Cc1ccc(NC(=S)N2CCOCC2)c(C)c1 | -0.67% |
| CN1C(=O)C(O)(CC(=O)c2cccs2)c2ccccc21 (centres undefined) | -3.39% |
| O=C1C(=O)N(CC2CCCO2)C(c2ccccc2[N+](=O)[O-])/C1=C(/O)c1ccccc1 (centres undefined) | 2.01% |
| CC1(C)CC(=O)C2=C(C1)OC(c1ccncc1)C(C#N)=C2N (centres undefined) | -4.82% |
| O=C(NC1CCCCC1)C1CCN(c2cnccn2)CC1 | 17.7% |
| O=C(NC(Cc1ccccc1)C(=O)NCc1ccccn1)c1ccco1 (centres undefined) | 1.32% |
| Nc1nc2ccccc2n1CCOc1ccc(Cl)cc1 | 11.6% |
| Nc1nc2ccccc2n1CCOc1ccc(F)cc1 | 10.1% |
| CCn1c(N)nc2ccccc21 | 5.85% |

| SMILES | inhibition |
| --- | --- |
| Cc1ccc(Cn2c(N)nc3ccccc32)cc1 | 11.5% |
| CC(NC(=O)c1ccco1)C(=O)OCC(=O)c1ccc(Cl)s1 (centres undefined) | -10.8% |
| CN1C(C(=O)Nc2ncccn2)=C(O)c2ccccc2S1(=O)=O | 5.72% |
| COc1cc(C(=O)NCc2nnc(SCC(=O)Nc3cc(C)on3)o2)cc(OC)c1OC | -1.06% |
| CCOC(CNC(=O)Cn1nc(Cc2ccncc2)c2ccccc2c1=O)OCC | 1.12% |
| COc1ccc(O)c(/C=N/Nc2nc3ccccc3[nH]2)c1 | -9.48% |
| CCN(CC)c1ccc(/C=N/Nc2nc(C)cc(=O)[nH]2)c(O)c1 | 6.35% |
| CCN(CC)c1ccc(/C=N/Nc2ccccc2)c(O)c1 | 7.3% |
| Cc1ccccc1/C=N/Nc1nc2ccccc2[nH]1 | -7.4% |
| CC1=C(C(N)=O)C(c2ccccn2)n2nc(SCc3ccccc3)nc2N1 (centres undefined) | 1.82% |
| CCCCSc1nc2c(=O)[nH][nH]c(=O)c2n1Cc1ccccc1 | -7.79% |
| Cc1ccc(NC(=O)NNC(=O)c2ccccc2)cc1 | 3.02% |
| C#CCOCCOCCOCCNc1nc(N2CCN(C(=O)CCCCCCCCCCNC(=O)[C@H]([C@@H](C)CC)n3cc(CCCCN=C(N)N)nn3)CC2)nc(N2CCN(C(=O)CCCCCCCCCCNC(=O)[C@H](CCCCN)n3cc(C[C@@H](C)CC)nn3)CC2)n1 | 21.5% |
| C#CCOCCOCCOCCNc1nc(N2CCOCC2)nc(N2CCN(C(=O)CCCCCCCCCCNC(=O)[C@H]([C@@H](C)CC)n3cc(CCCCN=C(N)N)nn3)CC2)n1 | 11.5% |
| C#CCOCCOCCOCCNc1nc(N2CCN(C(=O)CCCCCCCCCCNC(=O)[C@H]([C@@H](C)CC)n3cc(CCCCCN)nn3)CC2)nc(N2CCN(C(=O)CCCCCCCCCCNC(=O)[C@H]([C@@H](C)CC)n3cc(CCCCN=C(N)N)nn3)CC2)n1 | 11.9% |
| C#CCOCCOCCOCCNc1nc(N2CCN(C(=O)CCCCCCCCCCNC(=O)[C@@H](CCSC)n3cc(CCO)nn3)CC2)nc(N2CCN(C(=O)CCCCCCCCCCNC(=O)[C@H]([C@@H](C)CC)n3cc(CCCCN=C(N)N)nn3)CC2)n1 | 4.22% |
| C#CCOCCOCCOCCNc1nc(N2CCN(C(=O)CCCCCCCCCCNC(=O)[C@H]([C@@H](C)CC)n3cc(CCCCN=C(N)N)nn3)CC2)nc(N2CCN(C(=O)CCCCCCCCCCNC(=O)[C@H](CCCCN)n3cc(C)nn3)CC2)n1 | 24.6% |
| C#CCOCCOCCOCCNc1nc(N2CCN(C(=O)CCCCCCCCCCNC(=O)[C@H](CO)n3cc(CCCSC)nn3)CC2)nc(N2CCN(C(=O)CCCCCCCCCCNC(=O)[C@H](CCCN=C(N)N)n3cc(C[C@@H](C)CC)nn3)CC2)n1 | 4.93% |
| Cc1cc(C)nc(-n2nc(C)cc2NC(=O)CNCc2ccccc2)n1 | 1.3% |
| COC(=O)c1ccc(COc2ccc(/C=N/Nc3nc(C)cc(=O)[nH]3)cc2)cc1 | 2.45% |
| Cc1ccc(N2C(=O)c3cccc4c(Oc5ccccc5[N+](=O)[O-])ccc(c34)C2=O)c(C)c1 | -0.66% |

| SMILES | inhibition |
| --- | --- |
| CC(=O)c1cccc(S(=O)(=O)N(C)C2CCN(C)CC2)c1 | 6.64% |
| COc1cnc(-c2ccccc2)[nH]c1=O | 3.46% |
| COc1cnc(-c2cccc(C(F)(F)F)c2)[nH]c1=O | -6.31% |
| CCN(CC)CCNC(=O)C(=O)Nc1ccc2c(c1)N(S(=O)(=O)c1cccs1)CCC2 | 0.58% |
| CC1(C)CC(=O)c2sc(NS(=O)(=O)c3ccc(Cl)cc3)nc2C1 | -6.02% |
| CCn1c(CSc2nnc(-c3ccncc3)n2CCOC)nc2cc(C(=O)O)ccc21 | 1.32% |
| CC(C)(C)NCC(O)COc1ccc(Br)cc1 (centres undefined) | -5.49% |
| COc1ccc(NCC(O)COc2ccc(C(C)(C)C)cc2)cc1 (centres undefined) | 18.9% |
| Cc1ccc(Nc2cc(C)c3ccc(O)cc3n2)cc1C | 59.6% |
| CC(=O)Nc1ccc(Nc2cc(C)c3ccccc3n2)cc1 | -1.27% |
| COc1ccc(Nc2cc(C)c3ccccc3n2)cc1 | -10.8% |
| COC(=O)c1cc(Nc2cc(C)c3c(O)cccc3n2)cc(C(=O)OC)c1 | 1.78% |
| O=C(Nc1ccccc1)c1cnc(-c2ccccc2)nc1-c1ccccc1 | -0.26% |
| NC(=O)C1CCN(C(=O)CSc2ccccn2)CC1 | -5.25% |
| CCCCCCNC(=O)c1cc(S(=O)(=O)N2CCc3ccccc32)ccc1F | -0.27% |
| O=C(NNCc1ccc(O)cc1)c1ccccc1Cl | -5.79% |
| O=C(O)CC(Cc1ccc(Cl)cc1)C(=O)Nc1ccc([N+](=O)[O-])cc1 (centres undefined) | -6.77% |
| O=C(Cc1ccccc1)NC(C(=O)O)C(O)c1ccc([N+](=O)[O-])cc1 (centres undefined) | 2.69% |
| CCOC(=O)C(NC(C)=O)C(O)c1ccc([N+](=O)[O-])cc1 (centres undefined) | 4.56% |
| O=[N+]([O-])c1ccc(C(O)C(CO)NC(=S)Nc2ccccc2)cc1 (centres undefined) | -9.91% |
| O=C(O)CC(Cc1ccccc1)C(=O)Nc1ccc([N+](=O)[O-])cc1 (centres undefined) | -0.18% |

| SMILES | inhibition |
| --- | --- |
| NC(CO)C(O)c1ccc([N+](=O)[O-])cc1 (centres undefined) | 2.92% |
| COc1ccc(S(=O)(=O)N2CCCCCC2)cc1N(C)S(=O)(=O)c1ccc(C)cc1 | -9.69% |
| CCCC(=O)N(c1ccc(OCC)cc1)C1C=CS(=O)(=O)C1 (centres undefined) | -5.2% |
| COC(=O)C(c1cc(OC)c(O)c(OC)c1)(N1CCNC(C)C1)C(F)(F)F (centres undefined) | 1.17% |
| CCOC(=O)c1cn(C2CC2)c2c(F)c(F)c(F)cc2c1=O | -6.9% |
| O=C(O)c1cn(C2CCCCC2)c2ccccc2c1=O | -3.48% |
| C[C@@H]1CN(c2c(F)c(N)c3c(=O)c(C(=O)O)cn(C4CC4)c3c2F)C[C@H](C)N1 | -7.7% |
| COC(=O)c1ccc(NC(=O)C(OC)c2ccccc2)cc1 (centres undefined) | 5.34% |
| O=C(NNC(=O)c1ccccc1OCc1ccc(F)cc1)c1ccccc1O | 1.71% |
| COc1cccc(Oc2ccc(S(=O)(=O)N3CCCC3)cc2[N+](=O)[O-])c1 | -0.65% |
| COc1ccc([C@@H]2[C@@H]3C(=O)N(C(C)(C)C)C(=O)[C@@H]3[C@]3(Cc4ccccc4)C(=O)N(c4ccccc4)C(=O)N23)cc1 | 6.74% |
| O=C(COc1ccccc1F)NNC(=O)c1ccc2c(=O)n3c(nc2c1)CCC3 | -5.21% |
| CC(CN1CCCCC1)OC(=O)C(C)(c1ccccc1)c1ccccc1 (centres undefined) | -9.7% |
| O=S(=O)(NCC1CCCO1)c1ccc(S(=O)(=O)N(Cc2ccc(F)cc2)Cc2ccco2)cc1 (centres undefined) | 2.4% |
| CCCC(=O)Nc1c2c(nc3ccccc13)N(c1ccccc1)CC2 | -4.18% |
| CCN(CCCCN1C(=O)c2ccccc2C1=O)c1ccc2c(c1)C(=O)N(C)C2=O | -8.03% |
| COc1ccc(-c2cc3ccccc3n2CC(O)Cn2nc(C)cc2C)cc1 (centres undefined) | 1.53% |
| O=C(O)c1cn(-c2ccc(F)cc2)c2cc(Cl)c(F)cc2c1=O | 5.58% |
| O=C(O)c1cn(-c2ccc(N3CCCC3)c(F)c2)c2c(F)c(F)c(F)cc2c1=O | -6.63% |
| O=C(/C=C/c1ccc([N+](=O)[O-])cc1)NCCc1ccccc1 | 6.48% |
| O=c1cc(N2CCN(c3ccccc3F)CC2)[nH]c(=O)n1-c1ccc(Br)cc1 | -3.95% |
